Each structure is given as a SMILES string. This is part of a sample that, as a whole, favours compounds with a hit. Of some 83,000 tested, about 20% had one in any assay.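 Single-concentration screen, 48 h exposure, 96-well plates. Endpoint: percent growth. Below 10 = active.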 Active and inactive are the calls of the source.

The subject of one test is SR leukemia. Kind of test: NCI-60 one-dose screen, 48 h (100 = growth as untreated, 0 = no growth, -100 = all killed). To be noted: 10 µM unless noted.
Turning to `Cc1ccc(N(CC(=O)Nc2ccc(S(=O)(=O)NC3CCN(C)CC3)cc2)S(=O)(=O)c2ccc(Cl)cc2)cc1`, the growth is 5.99% (active). The same measure, in the same setting: under `N#CC1=C(N)Oc2ccc3ccccc3c2C1c1ccccc1` (stereo not drawn) stands 25.1% (inactive); under `COc1ccc(C(=O)/C=C/c2cc(-c3cc(OC)c(OC)c(OC)c3)n[nH]2)cc1OC`, -15.6% (active). With `Cn1c(/C(C#N)=C/c2ccc3ccccc3c2)cc2ccccc21`, the growth is 19.5% (inactive). On the same count and under the same terms, the value for `CCN(CC)c1ccc(/C=C/c2cc(C)c3ccccc3n2)cc1` was 43.6% (inactive).

The test system of a further test is RPMI-8226 leukemia. The test is described as above. To be noted: 10 µM unless noted.
Take `COc1cccc(-c2nn(-c3ccccc3)cc2-c2ccnc(NCCCN)c2)c1`: the growth was 44% (inactive).

With `Cn1cnc2c1c(=O)n(CCC(=O)Nc1ccc(F)cc1)c(=O)n2C`, the growth was 101% (inactive). Still for that read-out and setting: under `C=C(C)[C@@H]1CC[C@]2(C=O)CC[C@]3(C)[C@H](CC[C@@H]4[C@@]5(C)C/C(=C/c6cccnc6)C(=O)C(C)(C)[C@@H]5CC[C@]43C)[C@@H]12` stands 35.5% (inactive); under `CN(C)c1cccc2[nH]c(-c3[nH]ncc3Nc3ccnc(N)n3)nc12`, -15.6% (active); under `O=Cc1nc2ccccc2[nH]1`, 96.9% (inactive). As for `COc1cc2nc(Cl)nc(Nc3cccc(C(=O)/C=C/c4ccc(Br)cc4)c3)c2cc1OC`, the growth is -2.21% (active). The same measure, in the same setting: the value for `CC[C@H](CC[C@@H](C)[C@H]1CC[C@H]2[C@@H]3/C(=C/c4cccnc4)C(=O)C4=CC(=O)CC[C@]4(C)[C@H]3CC[C@]12C)C(C)C` was 74.4% (inactive). On the same count and under the same terms, the value for `C=C(C)[C@@H]1CC[C@]2(c3nnc(-c4ccncc4)o3)CC[C@]3(C)[C@H](CC[C@@H]4[C@@]5(C)CCC(=O)NC(C)(C)[C@@H]5CC[C@]43C)[C@@H]12` was 81.4% (inactive).

For the origin of these results see PubChem BioAssay (NCI).
